Screening data deposited in PubChem by The Scripps Research Institute Molecular Screening Center.
HTR5A inv ag: counter-screen for OPRM1-OPRD1 inverse agonists: human HTR5A inverse agonism. P47898. AID 504634. HTR5A cell line, luminescence. 340,000 compounds, 0.083% hits. inhibition, % at 9.3 µM; in the data active = inhibition mostly above about 23%, no sharp cut-off; inactive = mostly below about 18%
Target sequence (P47898 whole entry, looked up): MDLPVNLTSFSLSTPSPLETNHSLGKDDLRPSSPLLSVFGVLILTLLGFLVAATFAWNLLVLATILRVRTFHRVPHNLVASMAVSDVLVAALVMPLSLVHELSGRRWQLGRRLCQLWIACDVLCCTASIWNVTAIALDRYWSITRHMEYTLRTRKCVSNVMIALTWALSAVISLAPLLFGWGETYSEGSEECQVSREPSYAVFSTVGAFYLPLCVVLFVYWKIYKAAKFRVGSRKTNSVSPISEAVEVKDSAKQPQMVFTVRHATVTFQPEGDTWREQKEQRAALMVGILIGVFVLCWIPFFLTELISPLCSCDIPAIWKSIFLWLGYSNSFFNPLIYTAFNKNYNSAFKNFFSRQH
HTR5A ag: HTR5A agonism, opioid heterodimer counter-screen | activation, % at 9.3 µM | HTR5A agonist assay, luminescence, cell-based | 340,000 compounds, 0.61% hits; in the data active = activation mostly above about 9.5%, no sharp cut-off; inactive = mostly below about 7.6%
OPRM1-OPRD1 ag: OPRM1-OPRD1 heterodimerization agonism. AID 504326. P35372+P41143. cells, luminescence. activation, % at 9.3 µM. 340,000 compounds, 0.3% hits; in the data active = activation above about 18%
MOR-DOR inv ag: mu-delta opioid heterodimer inverse agonism. cell-based MOR-DOR heterodimer luminescence. P35372+P41143. 340,000 compounds, 0.21% hits. inhibition, % at 9.3 µM; in the data active = inhibition above about 22%, passing the limit was not always enough
Large screens that a line does not name were inactive. This is a sample that favours compounds with a hit; in the whole collection about 1.1% have one here.

Cc1nc2ccc(NC(=O)[C@@H](NC(=O)c3c(F)cccc3F)C(C)C)cc2s1	none
O=C(O)c1c(C(=O)O)c(-c2ccc(Cl)c(Cl)c2)n2c1CSC2	none
Cn1c(CN2CCCCC2)nc2cc(NC(=O)c3ccccc3Cl)ccc21	none
Cc1ccc(C)c(OC(=O)CN2C(=O)c3ccccc3C2=O)c1	none
Cc1occc1C(=O)N(C)Cc1nc(-c2ccccc2)no1	none
CS(=O)(=O)c1ccc(C(=O)OCc2nnc(-c3ccc(Cl)cc3)o2)cc1[N+](=O)[O-]	HTR5A ag 10
CC(C)(C)c1cc(CCC(=O)NN)cc(C(C)(C)C)c1O	HTR5A ag 12
CC(C)n1nc(C(=O)OCC(=O)c2c[nH]c3ccccc23)c2ccccc2c1=O	HTR5A ag 10
Cc1nn(-c2ccccc2)c(Cl)c1CN(C(=O)CCl)c1ccc(Cl)cc1	HTR5A ag 50, OPRM1-OPRD1 ag 67
Cc1c(NC(=S)/C=C2\N(C)c3ccccc3C2(C)C)c(=O)n(-c2ccccc2)n1C	none
O=C(N/N=C1/CC2CCC1C2)c1cc2ccccc2cc1O (stereo unspecified)	none
O=C1Nc2ccccc2S/C1=C/Nc1cccc(Cl)c1	HTR5A ag 14, OPRM1-OPRD1 ag 23
CCOc1cc(/C=N/NC(=O)c2ccncc2)ccc1OC(=O)c1ccccc1	none
COC(=O)c1ccccc1S(=O)(=O)N1CCC(C(=O)NCCC2=CCCCC2)CC1	none
O=C(CC1C(=O)NCCN1Cc1ccc(F)c(F)c1)NCCn1cccn1 (stereo unspecified)	none
COc1cccc(NC(=O)Nc2ccc3c(c2)N(C)C(=O)CS3)c1	none
N#CC(C#N)=C1C=CC=CN1/C(=C\c1ccco1)C(=O)c1ccccc1	MOR-DOR inv ag 36
O=C(c1ccc(-c2cccc(C(F)(F)F)c2)o1)N1CCCC(C(F)(F)F)C1 (stereo unspecified)	HTR5A ag 11.5
CCOc1ccc2oc(C(=O)OCC(=O)N3CC(C)OC(C)C3)c(C)c2c1 (stereo unspecified)	none
COc1ccccc1C1CCN(C(=O)c2cnn(-c3ccccc3)c2C)CC1	HTR5A ag 12
COc1ccc(CN2C(=O)C(CC(C)C)Nc3ncnc(N4CCN(c5ccccn5)CC4)c32)cc1 (stereo unspecified)	none
CCN(CC)c1ccc(/C=N/NC(=S)NCc2ccccc2)cc1	HTR5A ag 13.7
COc1ccc(CN2C(=O)C(C)Nc3ncnc(N4CCN(c5ccccn5)CC4)c32)cc1 (stereo unspecified)	HTR5A inv ag 63, MOR-DOR inv ag 70
CCCCN(C)CCNC(=O)c1ccc2c(c1)NC(=O)C(N1CCCCC1)S2 (stereo unspecified)	HTR5A ag 12.5
COc1ccc(NC(=O)COc2ccccc2Cc2ccccc2)cc1S(=O)(=O)N1CCOCC1	none
Cc1ccc2nc(/C(C#N)=C\c3ccc(N4CCOCC4)o3)[nH]c2c1	none
CCCOC(=O)c1cccc(Nc2nc(-c3cccnc3)nc3ccccc23)c1	HTR5A ag 14
c1ccc(-c2ccc3ccccc3n2)cc1	none
Cc1cc(Cl)ccc1OCC(=O)N(Cc1ccco1)C1CCS(=O)(=O)C1 (stereo unspecified)	none
CC(NCc1ccccc1)C1COc2ccccc2O1 (stereo unspecified)	none
O=C(c1cccc(F)c1)N1CCCc2ccccc21	none
O=C1C2=C(c3ccccc31)[N+](=O)[C@@H]1CCCC[C@@H]1N2[O-]	MOR-DOR inv ag 46
Cc1ccc(NC(=O)CN(C)C(=O)COC(=O)c2ccc(Cl)cc2O)cc1	none
COc1ccc(-c2cc(C(=O)O)no2)cc1	HTR5A ag 9.8
CN(CCNC(=O)c1ccc(CS(=O)(=O)c2c(Cl)cccc2Cl)o1)CCc1ccccc1	none
CCOC(=O)c1c(-c2ccc(-c3ccccc3)cc2)csc1NC(=O)CCN1CCOCC1	HTR5A ag 11
O=C(NNC(=S)Nc1ccc(Br)cc1)c1ccccc1	none
Cc1c(NC(=O)c2ccc(-c3cccc([N+](=O)[O-])c3)o2)c(=O)n(-c2ccccc2)n1C	none
Cc1cc2cc(CNC(=S)NC3CCCCC3)ccc2n1C	none
CCOc1[nH]n(-c2ccccc2)c(=O)c1C=Nc1ccccc1	HTR5A ag 13
CS(=O)(=O)c1ncc(Cl)c(C(=O)Nc2ccc3ccccc3c2)n1	MOR-DOR inv ag 57.0
COc1ccc2nc(C)cc(N/N=C/c3ccccc3)c2c1	OPRM1-OPRD1 ag 21.2
O=C(Nc1ccccc1F)c1ccc(Br)o1	HTR5A ag 13
O=C(O)C1CC=CCC1C(=O)NCCc1cccc(Cl)c1 (stereo unspecified)	HTR5A ag 13
O=C(CNc1cccc(S(=O)(=O)N2CCCC2)c1)Nc1cccc(F)c1	none
Cc1cccc(S(=O)(=O)Nc2ccc(-c3cn4ccccc4n3)cc2)c1	none
CCn1c(NC(=O)/C=C/c2ccc(F)cc2)nc2ccccc21	none
CC[C@H](C)[C@H](NC(=O)OCc1ccccc1)C(=O)OCC(=O)N1CCN(c2ccc(F)cc2)CC1	none
CC(C)(C)c1cc(CCC(=O)N2CCC2)cc(C(C)(C)C)c1O	none
COc1ccccc1NC(=O)Nc1nnc(C(C)c2ccccc2)s1 (stereo unspecified)	HTR5A ag 12
C/C(=N\NC(=O)CN1CCN(S(=O)(=O)c2ccc(C)cc2)CC1)c1ccncc1	none
Cc1ccc(NC(=O)CSc2ncn[nH]2)cc1	none
Fc1ccc(-[n+]2nc(Nc3ccccc3)sc2-c2c3ccccc3cc3ccccc23)cc1	HTR5A ag 16.9
COc1cccc(CNC(=O)CCC2CCCN(C(=O)c3cccnc3SC)C2)c1 (stereo unspecified)	none
COc1ccc(Nc2nc(Nc3ccc(OC)cc3)nc(SC3=NCCS3)n2)cc1	HTR5A ag 9.8
COC(=O)[C@@]1(Cc2ccc(OC)cc2)[C@H]2c3cc(C(=O)N(C)C)[nH]c3C[C@H]2CN1C(=O)c1ccccc1	HTR5A ag 14
Cc1ccc(N(CC(=O)NCC2CCCO2)S(=O)(=O)c2ccccc2)c(C)c1 (stereo unspecified)	HTR5A ag 14
O=Cc1ccc(-c2cc(Cl)ccc2Cl)[nH]1	none
Nc1nc(Cl)cc(N2CCC(c3cc(-c4ccc(Cl)cc4)n[nH]3)CC2)n1	HTR5A ag 14.0
Cc1sc2ncn(CC(=O)NCC(=O)N3CCN(c4ccc(F)cc4)CC3)c(=O)c2c1C	none
O=C(CN(C(=O)c1ccco1)c1cccc(F)c1)NCc1ccc(F)cc1	HTR5A ag 11.5
Cc1nn(-c2ccccc2)c(Cl)c1C(=O)NCC(C)C	none
CC#CCN(Cc1ccco1)C(=O)c1ccc(OC2CCN(Cc3ccccn3)CC2)cc1	HTR5A ag 9.8
COc1ccc(C(=O)/C(=C\c2ccco2)N2C=CC=CC2=C(C#N)C#N)cc1	MOR-DOR inv ag 33
CCC(C)c1ccc(O)c(NC(=O)c2cccnc2)c1 (stereo unspecified)	none
Cc1ccc(NC(=O)CCCSc2nc3ccccc3[nH]2)cc1	none
CN1CCN(C2=C(Cl)C(=O)c3ccccc3C2=O)CC1	OPRM1-OPRD1 ag 28.1
O=C(CCC(=O)N(c1ccccc1)C(C(=O)NC1CCCC1)c1ccncc1)Nc1cccnc1 (stereo unspecified)	none
Cn1c(=O)[nH]c(=O)c2c1nc(NC1CCCC1)n2Cc1ccccc1	HTR5A ag 10.0
O=[N+]([O-])c1ccc(S(=O)(=O)NN=Cc2ccc(Cl)c(Cl)c2)cc1	HTR5A ag 12.8
Cc1cc(NC(=O)c2cc(-c3ccncc3)nc3c(C)cccc23)no1	none
COc1cc(S(=O)(=O)N2CCn3cccc3C2C)ccc1NC(C)=O (stereo unspecified)	none
